For assay [1], the target named is T1, cGMP-dependent protein kinase 1 (Homo sapiens) (UniProt Q13976).
T1 sequence (whole entry): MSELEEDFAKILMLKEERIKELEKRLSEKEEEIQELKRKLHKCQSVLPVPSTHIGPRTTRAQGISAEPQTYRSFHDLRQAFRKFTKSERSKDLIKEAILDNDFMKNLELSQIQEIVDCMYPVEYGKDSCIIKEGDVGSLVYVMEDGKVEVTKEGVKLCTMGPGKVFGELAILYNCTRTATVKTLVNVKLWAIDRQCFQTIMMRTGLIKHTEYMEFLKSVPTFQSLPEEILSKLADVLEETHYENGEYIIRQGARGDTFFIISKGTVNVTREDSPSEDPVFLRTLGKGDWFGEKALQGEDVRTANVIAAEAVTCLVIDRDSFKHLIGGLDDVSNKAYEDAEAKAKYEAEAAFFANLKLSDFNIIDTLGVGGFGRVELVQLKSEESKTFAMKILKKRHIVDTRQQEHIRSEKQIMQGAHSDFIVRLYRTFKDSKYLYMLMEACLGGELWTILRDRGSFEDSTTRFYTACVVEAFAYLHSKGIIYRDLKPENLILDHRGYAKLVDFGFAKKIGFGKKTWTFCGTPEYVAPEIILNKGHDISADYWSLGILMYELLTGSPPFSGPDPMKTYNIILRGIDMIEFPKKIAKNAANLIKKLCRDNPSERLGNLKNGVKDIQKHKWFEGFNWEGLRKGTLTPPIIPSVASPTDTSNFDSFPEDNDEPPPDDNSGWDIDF
The settings on record: at 1 µM.

Assay [2] addresses T1, cGMP-dependent protein kinase 1 (Homo sapiens). Conditions: at 10 µM.
For assay [3] the target is unchanged. Conditions: at 1 µM. This is another data set of the same source.
Assay [4] shares this target. Conditions: at 10 µM. The source holds these as a separate data set.
Assay [5] has as its target T2, MAP kinase-activated protein kinase 5 (Homo sapiens) (UniProt Q8IW41).
T2 sequence (whole entry): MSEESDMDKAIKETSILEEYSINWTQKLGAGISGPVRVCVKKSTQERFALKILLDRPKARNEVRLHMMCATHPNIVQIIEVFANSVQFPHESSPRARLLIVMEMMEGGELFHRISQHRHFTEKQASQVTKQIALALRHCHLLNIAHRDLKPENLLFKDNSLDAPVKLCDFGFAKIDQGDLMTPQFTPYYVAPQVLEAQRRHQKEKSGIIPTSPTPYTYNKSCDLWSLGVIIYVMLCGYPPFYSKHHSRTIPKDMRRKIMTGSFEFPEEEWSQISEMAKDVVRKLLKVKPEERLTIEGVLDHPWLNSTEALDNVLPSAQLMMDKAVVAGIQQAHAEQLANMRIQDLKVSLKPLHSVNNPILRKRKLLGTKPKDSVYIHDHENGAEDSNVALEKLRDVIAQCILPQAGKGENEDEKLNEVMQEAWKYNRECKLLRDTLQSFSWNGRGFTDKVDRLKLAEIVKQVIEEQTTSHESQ
The settings on record: at 1 µM.

Assay [6] addresses T2, MAP kinase-activated protein kinase 5 (Homo sapiens). Conditions: at 10 µM.
Assay [7] has as its target Serine/threonine-protein kinase N2 (Homo sapiens) (UniProt Q16513). Conditions: at 1 µM.
Assay [8] shares this target. Conditions: at 10 µM.
Assay [9] concerns the target Tyrosine-protein kinase FRK (Homo sapiens) (UniProt P42685). Conditions: at 1 µM.
The target is the same in assay [10]. The settings on record: at 10 µM.
For assay [11], the target named is T3, Phosphorylase b kinase gamma catalytic chain, liver/testis isoform (Homo sapiens) (UniProt P15735).
T3 sequence (whole entry): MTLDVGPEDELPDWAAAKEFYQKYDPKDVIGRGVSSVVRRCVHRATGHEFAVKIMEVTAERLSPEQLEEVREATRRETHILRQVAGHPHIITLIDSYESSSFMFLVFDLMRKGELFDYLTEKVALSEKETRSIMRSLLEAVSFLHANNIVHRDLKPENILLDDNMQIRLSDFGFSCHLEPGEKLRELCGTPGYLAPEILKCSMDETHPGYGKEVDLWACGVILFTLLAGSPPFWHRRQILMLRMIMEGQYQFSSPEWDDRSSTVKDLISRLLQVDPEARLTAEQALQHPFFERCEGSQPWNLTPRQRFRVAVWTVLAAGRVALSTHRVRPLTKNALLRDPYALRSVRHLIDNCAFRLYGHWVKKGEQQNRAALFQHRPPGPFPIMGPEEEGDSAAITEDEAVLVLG
The settings on record: at 1 µM.

Assay [12] has as its target T3, Phosphorylase b kinase gamma catalytic chain, liver/testis isoform (Homo sapiens). The settings on record: at 10 µM.
The target in assay [13] is Serine/threonine-protein kinase pim-1 (Homo sapiens) (UniProt P11309). Conditions: at 1 µM.
Sequence of Serine/threonine-protein kinase pim-1 (Homo sapiens) (P11309 whole entry, looked up): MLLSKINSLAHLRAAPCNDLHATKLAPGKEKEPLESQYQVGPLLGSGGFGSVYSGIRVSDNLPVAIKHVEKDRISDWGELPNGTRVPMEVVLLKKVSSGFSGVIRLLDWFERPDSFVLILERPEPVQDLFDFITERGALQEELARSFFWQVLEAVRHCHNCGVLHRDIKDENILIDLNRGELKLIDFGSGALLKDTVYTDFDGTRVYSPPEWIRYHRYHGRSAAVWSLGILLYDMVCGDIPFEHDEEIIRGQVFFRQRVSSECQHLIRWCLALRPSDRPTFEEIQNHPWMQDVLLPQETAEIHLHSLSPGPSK
Assay [14] shares this target. The settings on record: at 10 µM.
Assay [15] deals with Serine/threonine-protein kinase pim-2 (Homo sapiens) (UniProt Q9P1W9). Conditions: at 1 µM.
Sequence of Serine/threonine-protein kinase pim-2 (Homo sapiens) (Q9P1W9 whole entry, looked up): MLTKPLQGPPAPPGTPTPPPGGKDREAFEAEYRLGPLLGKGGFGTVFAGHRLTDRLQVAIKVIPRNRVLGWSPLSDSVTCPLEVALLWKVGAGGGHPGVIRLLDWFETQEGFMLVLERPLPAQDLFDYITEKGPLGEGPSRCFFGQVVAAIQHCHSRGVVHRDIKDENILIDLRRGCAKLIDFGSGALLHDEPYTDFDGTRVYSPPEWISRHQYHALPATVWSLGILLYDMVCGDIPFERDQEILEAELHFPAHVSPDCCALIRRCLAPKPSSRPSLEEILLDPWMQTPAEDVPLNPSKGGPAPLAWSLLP
Assay [16] shares this target. Conditions: at 10 µM.
The target in assay [17] is Serine/threonine-protein kinase pim-3 (Homo sapiens) (UniProt Q86V86). The settings on record: at 1 µM.
Assay [18] has the same target. Conditions: at 10 µM.
Assay [19] concerns the target Serine/threonine-protein kinase PLK1 (Homo sapiens) (UniProt P53350). Conditions: at 1 µM.
Assay [20] shares this target. The settings on record: at 10 µM.

Sequence of Serine/threonine-protein kinase PLK1 (Homo sapiens) (P53350 whole entry): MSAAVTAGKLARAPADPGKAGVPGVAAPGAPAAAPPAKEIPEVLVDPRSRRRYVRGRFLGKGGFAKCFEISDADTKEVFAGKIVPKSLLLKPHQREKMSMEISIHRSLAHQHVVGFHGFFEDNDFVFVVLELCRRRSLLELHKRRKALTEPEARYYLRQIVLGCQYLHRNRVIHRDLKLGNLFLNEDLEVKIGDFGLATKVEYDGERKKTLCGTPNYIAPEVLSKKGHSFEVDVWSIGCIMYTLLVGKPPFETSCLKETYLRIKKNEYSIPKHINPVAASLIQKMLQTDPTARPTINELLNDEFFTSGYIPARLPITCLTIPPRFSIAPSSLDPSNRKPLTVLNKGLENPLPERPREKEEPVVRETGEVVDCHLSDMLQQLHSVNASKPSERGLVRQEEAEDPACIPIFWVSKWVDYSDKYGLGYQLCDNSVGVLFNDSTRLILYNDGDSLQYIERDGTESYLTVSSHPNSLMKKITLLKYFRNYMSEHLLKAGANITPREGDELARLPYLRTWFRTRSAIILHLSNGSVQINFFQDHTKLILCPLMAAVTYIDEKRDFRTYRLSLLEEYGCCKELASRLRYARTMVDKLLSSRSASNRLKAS
Sequence of Tyrosine-protein kinase FRK (Homo sapiens) (P42685 whole entry): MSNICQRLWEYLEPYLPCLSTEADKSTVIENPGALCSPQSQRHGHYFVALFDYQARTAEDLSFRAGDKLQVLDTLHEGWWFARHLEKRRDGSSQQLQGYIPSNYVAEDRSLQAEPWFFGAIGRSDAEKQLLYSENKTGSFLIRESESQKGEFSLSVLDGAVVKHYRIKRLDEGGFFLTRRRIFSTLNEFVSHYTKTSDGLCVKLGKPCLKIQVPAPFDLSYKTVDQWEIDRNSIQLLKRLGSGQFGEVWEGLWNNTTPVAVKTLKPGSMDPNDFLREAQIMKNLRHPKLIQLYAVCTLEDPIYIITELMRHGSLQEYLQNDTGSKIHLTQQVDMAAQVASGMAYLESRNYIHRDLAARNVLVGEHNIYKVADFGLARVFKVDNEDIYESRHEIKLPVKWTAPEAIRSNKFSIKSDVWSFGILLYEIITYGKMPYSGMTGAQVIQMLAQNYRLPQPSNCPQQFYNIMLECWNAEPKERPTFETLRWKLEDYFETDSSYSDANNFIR
Sequence of Serine/threonine-protein kinase N2 (Homo sapiens) (Q16513 whole entry, looked up): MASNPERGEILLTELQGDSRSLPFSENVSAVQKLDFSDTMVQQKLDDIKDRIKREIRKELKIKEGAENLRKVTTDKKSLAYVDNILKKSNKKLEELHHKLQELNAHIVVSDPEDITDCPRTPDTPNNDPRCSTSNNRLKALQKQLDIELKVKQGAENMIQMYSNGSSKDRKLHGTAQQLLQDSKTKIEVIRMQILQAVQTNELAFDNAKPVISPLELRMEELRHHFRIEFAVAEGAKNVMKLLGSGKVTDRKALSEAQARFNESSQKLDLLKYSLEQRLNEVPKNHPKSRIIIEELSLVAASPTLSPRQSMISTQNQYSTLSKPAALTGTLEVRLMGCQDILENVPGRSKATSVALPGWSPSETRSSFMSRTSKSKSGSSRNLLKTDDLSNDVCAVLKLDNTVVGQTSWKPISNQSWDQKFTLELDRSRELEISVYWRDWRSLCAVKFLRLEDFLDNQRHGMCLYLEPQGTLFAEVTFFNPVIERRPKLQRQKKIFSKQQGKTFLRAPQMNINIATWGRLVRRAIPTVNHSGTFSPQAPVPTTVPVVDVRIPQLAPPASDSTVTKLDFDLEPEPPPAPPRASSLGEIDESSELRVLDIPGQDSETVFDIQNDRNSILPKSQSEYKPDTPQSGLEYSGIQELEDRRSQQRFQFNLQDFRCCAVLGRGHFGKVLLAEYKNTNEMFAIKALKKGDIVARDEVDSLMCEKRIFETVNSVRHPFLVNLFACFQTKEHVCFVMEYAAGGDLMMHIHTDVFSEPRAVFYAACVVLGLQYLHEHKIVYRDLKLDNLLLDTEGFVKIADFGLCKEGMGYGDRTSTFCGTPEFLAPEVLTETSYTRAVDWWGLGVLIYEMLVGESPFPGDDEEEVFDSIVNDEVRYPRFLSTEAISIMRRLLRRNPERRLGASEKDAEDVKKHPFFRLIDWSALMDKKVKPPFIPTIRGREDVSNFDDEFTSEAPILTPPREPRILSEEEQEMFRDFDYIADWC

Take `Cc1ccc(NC2=CC(=O)c3sc(C)nc3C2=O)cc1`: the residual activity in assay [1] came to 91%; in assay [2], 95%; in assay [3], 105%; in [4] it was 88%; in assay [5], 110%; in assay [6], 114%. Also, the residual activity in assay [7] was 93%; in [8] it was 89%; in assay [9] it was 87%; in assay [10], 90%; in assay [11], 114%; in [12] it was 92%. In addition, the residual activity in assay [13] worked out at 94%; in [14], 85%; in [15], 99%; in [16], 111%; in [17], 91%; in [18], 92%. For the same compound, the residual activity in [19] was 87%; in [20] it was 89%.
For the compound `O=C1NC(=O)c2c1c1c3ccccc3[nH]c1c1[nH]c3cc(Br)ccc3c21`, the residual activity worked out at 99% in assay [1]; 113% in [2]; 92% in assay [3]; 83% in assay [4]; 105% in [5]; 106% in assay [6]. Besides, the residual activity was found to be 87% in assay [7]; 84% in [8]; 94% in [9]; 90% in assay [10]; 114% in assay [11]; 71% in [12]. Further, the residual activity is 28% in [13]; 13% in assay [14]; 27% in [15]; 6% in [16]; 29% in assay [17]; 14% in [18]. Also, the residual activity in [19] and in [20] was 90% throughout.
With `O=C(O)c1ccc2c3c1cccc3c(=O)n1c3ccccc3nc21`, the residual activity in assay [1] is 95%; in [2], 97%; in assay [3], 98%; in assay [4] it was 83%; in assay [5], 81%; in assay [6], 62%. Moreover, the residual activity is 96% in [7]; 86% in assay [8]; 95% in assay [9]; 90% in assay [10]; 95% in assay [11]; 72% in [12]. For the same compound, the residual activity in [13] turned out to be 58%; in [14], 23%; in [15], 14%; in [16] it was 0%; in assay [17], 15%; in assay [18], 1%. The residual activity in assay [19] was 92%; in [20] it was 94%.
In the case of `O=C1Nc2cc(Br)ccc2/C1=C1/Nc2ccccc2/C1=N\O`, the residual activity in [1] is 90%; in assay [2] it was 109%; in assay [3], 78%; in [4], 61%; in assay [5], 76%; in assay [6], 90%. For the same compound, the residual activity was determined as 75% in assay [7]; 92% in assay [8]; 2% in [9]; 0% in [10]; 55% in [11]; 24% in [12]. The residual activity in assay [13] is 67%; in assay [14], 78%; in assay [15], 106%; in assay [16] it was 85%; in assay [17] it was 78%; in assay [18], 81%. The residual activity in assay [19] came to 79%; in assay [20], 81%.
On to `CCC(=O)Nc1ccc2ncnc(Nc3cccc(Br)c3)c2c1`, for which the residual activity in [1] amounted to 108%; in assay [2] it was 96%; in [3], 89%; in assay [4], 81%; in [5], 74%; in [6] it was 74%. Moreover, the residual activity in assay [7] is 90%; in assay [8], 99%; in assay [9], 94%; in [10] it was 59%; in assay [11] it was 90%; in assay [12], 108%. Moreover, the residual activity is 80% in [13]; 86% in assay [14]; 104% in assay [15]; 94% in assay [16]; 92% in assay [17]; 85% in [18]. The residual activity in assay [19] was determined as 93%; in [20], 71%.
For `NC(=O)c1ccc2[nH]c(-c3ccc(Oc4ccc(Cl)cc4)cc3)nc2c1`, the residual activity in [1] was determined as 99%; in assay [2], 105%; in assay [3] it was 105%; in assay [4] it was 77%; in [5], 91%; in assay [6], 67%. The residual activity came out at 101% in assay [7]; 90% in assay [8]; 94% in assay [9]; 106% in assay [10]; 89% in assay [11]; 80% in assay [12]. Further, the residual activity in assay [13] turned out to be 121%; in [14] it was 116%; in assay [15] it was 108%; in [16], 119%; in assay [17] it was 83%; in [18], 83%. For the same compound, the residual activity was determined as 75% in [19] and 69% in assay [20].
`CC(C)n1cnc2/c(=N/c3cccc(Cl)c3)nc(NCCO)[nH]c21`: the residual activity in assay [1] turned out to be 92%; in [2] it was 106%; in [3] it was 94%; in [4], 72%; in assay [5], 105%; in assay [6] it was 88%. The residual activity in assay [7] was 86%; in assay [8] it was 62%; in assay [9], 75%; in [10], 29%; in assay [11], 52%; in assay [12] it was 33%. The residual activity was determined as 115% in [13]; 66% in assay [14]; 137% in [15]; 93% in assay [16]; 84% in assay [17]; 71% in [18]. In addition, the residual activity in assay [19] came to 30%; in [20], 6%.

The values above are taken from ChEMBL document CHEMBL2218924, “A broad activity screen in support of a chemogenomic map for kinase signalling research and drug discovery” (Biochem J, 2013).
